Laboratory results as given in PubChem BioAssay AID463173 (ICCB-Longwood Screening Facility, Harvard Medical School, 2010).
The campaign covered roughly 52,000 compounds. About 4,300 (8.3%) were called active. No stated cut-off is given here; in the data, active means survival mostly below about 52% (no sharp cut-off); inactive means mostly above about 56%. Only a selection was taken, and actives are over-represented in it overall.

What follows are molecules tested on DeltatarO mutant (assay: S. aureus survival, RN4220 and DeltatarO strains – OD600, teichoic acid synthesis inhibitors, primary screen (AID 463173)). Settings: S. aureus RN4220 wild type/DeltatarO growth, OD600, 18 h, active compounds read low, screened at 18.75 µg/mL (by protocol).

SMILES	survival
O=C(CN1C(=O)COc2ccc(S(=O)(=O)N3CCOCC3)cc21)N1CCN(c2ccccc2)CC1	116% (inactive)
COc1ccc(CCNC(=O)c2cc(=O)c3c(C)cc(C)cc3o2)cc1OC	57% (inactive)
CC(C)c1ccc(Cc2cn3cc(-c4cc5ccccc5oc4=O)nc3s2)cc1	56% (inactive)
CCOC(=O)c1c(NC(=O)c2ccc(C)cc2)sc2c1CCCCC2	-2% (active)
COC(=O)C(NC(=O)CCc1c(C)nc2c(-c3ccccc3)c(C)nn2c1C)C(C)C (stereo not given)	109% (inactive)
COc1ccc(N2CCN(C(=O)CCc3c(C)nc4cc(-c5ccc(Cl)cc5)nn4c3C)CC2)cc1	116% (inactive)
CCOc1ccc(NS(=O)(=O)c2ccc3c4c(cccc24)C(=O)N3)cc1	83% (inactive)
Cc1ccc(S(=O)(=O)Nc2ccc3c(c2)CCCN3C(=O)c2cccs2)cc1	75% (inactive)
Cc1ccccc1NC(=O)CSc1nc(-c2cccs2)nc2cc(=O)[nH]n12	93% (inactive)
COc1cccc(NS(=O)(=O)c2ccc3[nH]cc(C(=O)NC(C)c4ccccc4)c(=O)c3c2)c1 (stereo not given)	37% (active)
COc1ccccc1C(=O)Nc1ccc(OCc2cc(=O)n3ccc(C)cc3n2)cc1	89% (inactive)
O=C1CC(c2nnc(Cc3c(F)cccc3Cl)o2)CN1c1ccccc1 (stereo not given)	129% (inactive)
COc1cc2nc(NCc3ccccc3)n3nc(-c4ccccc4)nc3c2cc1OC	47% (active)
Cc1cc(Nc2ccccc2F)n2nc(Cc3ccc(Cl)cc3)nc2n1	44% (active)
Cn1cccc1C(C(=O)NC1CCCCC1)N(C(=O)Cn1nnc2ccccc21)c1cnc2ccccc2c1 (stereo not given)	112% (inactive)
Cc1ccc(C)c(Nc2ncnc3onc(C)c23)c1	81% (inactive)
CCc1ccc(NC(=O)C2CCCN(S(=O)(=O)c3cccc4cccnc34)C2)cc1 (stereo not given)	58% (active)
COc1cccc(OCc2nc3ccccc3n2CCOc2ccccc2)c1	35% (active)
Cc1ccc(Sc2c(C)nn(C(=O)c3ccc(Br)cc3)c2C)cc1	16% (active)
CNS(=O)(=O)c1cn(CC(=O)N2CCN(c3ccc(C(C)=O)cc3)CC2)cc1S(=O)(=O)NC	37% (active)
Cc1cc(C)cc(OCC(=O)Nc2nc(-c3ccc(F)cc3)ns2)c1	89% (inactive)
N#C/C(=C\Nc1ccccc1O)c1nc2ccccc2o1	1% (active)
CCc1ccc(NC(=O)C(CC)n2c(=O)c(-c3ccccc3NC(C)=O)nc3ccccc32)cc1 (stereo not given)	65% (inactive)

SMILES	survival
CCC1CCCCN1C(=O)Cn1c(=O)n(-c2ccccc2C(F)(F)F)c(=O)c2c(C)c(C(=O)N(C)C)sc21 (stereo not given)	80% (inactive)
Cc1ccc(-c2noc(-c3ccc(NCc4cccnc4)c([N+](=O)[O-])c3)n2)cc1	104% (inactive)
COc1ccc(C(=O)Nc2nnc(S(=O)(=O)N3CCCc4ccccc43)s2)cc1	49% (inactive)
Cc1cc2nn(-c3ccc(F)cc3)nc2cc1NC(=O)c1cccc2ccccc12	68% (inactive)
CCCCCn1c(=O)[nH]c2cc(C(=O)NCc3ccc(Cl)cc3)ccc2c1=O	71% (inactive)
CCOC(=O)c1c(NC(=O)CS(=O)(=O)c2ccc(Cl)cc2)sc2c1CCCC2	77% (inactive)
CCOC(=O)c1scc(-c2ccc(C)cc2)c1S(=O)(=O)Nc1cc(OC)ccc1OC	92% (inactive)
CCc1ccc(NC(=O)CN2C(=O)CCSc3ccccc32)cc1	86% (inactive)
CCOC(=O)c1ccc(CN(Cc2ccc(Br)cc2)S(=O)(=O)c2cccc(Cl)c2C)cc1	84% (inactive)
CCc1ccc(NC(=O)c2oc3c(c2C)-c2[nH]ncc2CC3)cc1	48% (inactive)
Cc1ccc(C(C(=O)NC2CCCCC2)N(C(=O)Cc2c[nH]c3ccccc23)C2CC2)o1 (stereo not given)	94% (inactive)
O=C(Nc1ccc(OC(F)(F)F)cc1)C(NS(=O)(=O)c1cccc2nsnc12)c1ccccc1 (stereo not given)	56% (inactive)
CCC(C)NC(=O)C1CCN(C(=O)c2cc3sccc3n2Cc2ccc(Cl)cc2)CC1 (stereo not given)	45% (active)
Cc1cccc(C(=O)NCc2nc3ccccc3n2Cc2ccccc2Cl)c1	106% (inactive)
O=C(Nc1ccccc1)N1CCN(C(=O)c2nsc3ccccc23)CC1	88% (inactive)
O=C(c1ccccc1Br)N(Cc1ccco1)Cc1ccco1	45% (active)
C=CCc1cccc2cc(C(=O)NCCc3c(C)[nH]c4c(C)cccc34)c(=O)oc12	48% (inactive)
COc1ccc(N2CCN(C(=O)C(CC(C)C)NS(=O)(=O)c3ccc4nc(C)sc4c3)CC2)cc1 (stereo not given)	77% (inactive)
C=CCc1c(C)nc(SC)nc1Nc1ccc(C(=O)O)cc1	113% (inactive)
Cc1cc(C)cc(N(C)S(=O)(=O)c2nnc(NC(=O)COc3ccc(C)c(C)c3)s2)c1	30% (active)
Cc1cccc(C(=O)NC(c2n[nH]c(=S)n2C)C(C)C)c1 (stereo not given)	111% (inactive)
C#CCn1c(=NC(=O)c2ccc3c(c2)OCCO3)sc2cc(OC)c(OC)cc21	102% (inactive)
CC(=O)Nc1ccccc1OCc1cc(=O)n2c3c(sc2n1)CCCC3	120% (inactive)

SMILES	survival
CCn1c(=O)c2cc(C(=O)Nc3cc(C)c(Cl)cc3OC)sc2c2ccccc21	69% (inactive)
COc1cccc(N2CCN(C(=O)c3cnc4c(-c5ccc(F)cc5)c(C)nn4c3C)CC2)c1	-5% (active)
CC1Oc2ccccc2N(CC(=O)NCc2ccccc2)C1=O (stereo not given)	92% (inactive)
CCCOc1ccc(C2C(=O)N(C3CCCCCC3)CC(=O)N2CCC2=CCCCC2)cc1OC (stereo not given)	119% (inactive)
CCOC(=O)c1ccccc1NC(=O)CSc1ccc(-c2sc(C)nc2C)nn1	91% (inactive)
O=C(CN1C(=O)CCSc2ccccc21)Nc1ccc(C(F)(F)F)cc1	111% (inactive)
CN(C)c1ccc(NC(=O)Cn2c(SCc3ccccc3F)nc3cccnc32)cc1	124% (inactive)
COc1ccc(CCNC(=O)C2CCN(c3nc4ccccc4nc3C(F)(F)F)CC2)cc1OC	92% (inactive)
CC(=O)Nc1ccc2nc(SCCOc3ccccc3Cl)sc2c1	3% (active)
Cc1[nH]c2ccccc2c1Cc1nnc(SCC(N)=O)n1Cc1ccco1	99% (inactive)
O=c1cc(-c2ccc(F)cc2)nc(SCc2nc(-c3ccccc3Cl)no2)[nH]1	117% (inactive)
CCCNC(=O)c1cnc2sc(N3CCCCCC3)nn2c1=O	78% (inactive)
COc1cc(OC)c(NC(=O)N2CC=C(c3c[nH]c4ccccc34)CC2)cc1Cl	75% (inactive)
O=C(CCCn1c(=O)c2sccc2n(Cc2cccc(Cl)c2)c1=O)NCc1ccc2c(c1)OCO2	64% (inactive)
CCOc1ccc(CCNC(=O)c2ccc(CS(=O)Cc3cccc(Cl)c3)o2)cc1 (stereo not given)	50% (inactive)
CCSc1nnc(CNc2ccc(F)cc2)n1CC1CCCO1 (stereo not given)	91% (inactive)
Cc1cccc(NC(=O)CSc2nnc(-c3cccs3)o2)c1	50% (inactive)
CCCCCSc1nnc(-c2ccc(Br)cc2)o1	-1% (active)
CC1CCN(S(=O)(=O)c2ccccc2)CC1	104% (inactive)
Cc1ccc(C2c3[nH]c4ccccc4c3CCN2C(=O)CSc2ccccc2)cc1 (stereo not given)	69% (inactive)
CN1CCC(OC(=O)c2ccc(Cl)cc2Cl)CC1	101% (inactive)
CCCN1C(C(=O)c2ccccc2)=C(OC(=O)c2ccc(OC)cc2)c2ccccc2S1(=O)=O	56% (inactive)
Cc1cccc2sc(N(Cc3cccnc3)C(=O)Cc3ccccc3)nc12	81% (inactive)

SMILES	survival
COc1ccc2c(c1)-c1nc(NC(=O)c3cccc(Br)c3)sc1CC2	51% (inactive)
COc1ccc(OC)c(CNS(=O)(=O)c2ccc3[nH]c4c(c3c2)CCCCC4)c1	79% (inactive)
Cc1ccc2[nH]c(C)cc(=S)c2c1	45% (active)
Cc1nn(C)c(C)c1CCNC(=O)Nc1ccccc1C(F)(F)F	6% (active)
Cc1cccc(NC(=O)CSc2nc(-c3ccco3)cc(C(F)(F)F)n2)c1C	69% (inactive)
Cc1cc(OC(C)C(=O)N(Cc2ccc(N(C)C)cc2)Cc2ccco2)ccc1Cl (stereo not given)	67% (inactive)
O=C(NCCc1ccc(Cl)cc1)c1c2c(nc3ccccc13)C(=O)N(C1CCCCC1)C2	92% (inactive)
CCCCCCSc1nnc2c(n1)OC(C)Nc1ccc(Br)cc1-2 (stereo not given)	75% (inactive)
COc1ccccc1C(=O)c1cn(CC(=O)Nc2ccccc2F)c2nc(C)ccc2c1=O	71% (inactive)
CCC(=O)N1c2ccc(S(=O)(=O)CCC(=O)N3CCN(c4cc(C)ccc4C)CC3)cc2CC1C (stereo not given)	85% (inactive)
CC(=O)c1ccc(S(=O)(=O)Nc2cccc(-c3ccc(N4CCCCC4)nn3)c2)cc1	80% (inactive)
COc1ccc(OCC(O)Cn2c(=N)n(CCN3CCCCC3)c3ccccc32)cc1 (stereo not given)	46% (inactive)
CCCCOc1ccc(C(C)NC(=O)c2cccc(Nc3nc4ccccc4n4nnnc34)c2)cc1 (stereo not given)	67% (inactive)
COc1cc(C2CC(=O)Nc3ccc4ccccc4c32)ccc1OC(=O)C(C)C (stereo not given)	67% (inactive)
CCCC(=O)Oc1ccc2ccc(=O)oc2c1	89% (inactive)
CCCS(=O)(=O)c1c(Nc2ccccc2C)sc(C(=O)c2ccccc2)c1N	28% (active)
Cc1c(C(=O)NCCc2ccccc2)cccc1-n1cnc2cccnc21	75% (inactive)
Cc1ccc(Nc2nc(N)nc(CSc3nc4ccccc4s3)n2)cc1	25% (active)
Cc1ccc2oc(C(=O)Nc3cccc(Cl)c3)cc(=O)c2c1	92% (inactive)
CC(C)NC(=O)C(c1ccccc1)N1Cc2ccccc2C1=O (stereo not given)	101% (inactive)
O=C(CCC1N=C2c3ccccc3N=C(SCc3ccccc3F)N2C1=O)NCc1ccc(F)cc1 (stereo not given)	69% (inactive)
